# “And” between values parts separate entries of the source, which are not always exact repeats. Equal entries are not always repeated. The panel holds about 79,000 compounds, 15% with a hit somewhere; the sample as a whole holds those more often. Where a structure was tested more than once in an assay, its records may differ in their call. The source made the active and inactive calls. No stated cut-off is given here; in the data, active means growth inhibition above about 70%; inactive means the rest.
# How the values were obtained:
# [1] = NCI Yeast Anticancer Drug Screen. Data for the rad50 strain (AID 155);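 further: 0% = growth of vehicle-only cultures of the same strain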; conditions: S. cerevisiae rad50 strain growth inhibition, stronger effect = higher value
# Procedure, shortened: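 Vehicle-treated cultures provide the reference for the growth inhibition reported for compound-exposed, repair-deficient yeast.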
# [2] = NCI Yeast Anticancer Drug Screen. Data for the mec2-1 strain (AID 157); conditions: S. cerevisiae mec2-1 strain, stronger effect = higher value
# Procedure, shortened: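 Strain: mec2-1 (DNA repair/cell cycle alteration). Compound exposure, then growth measured; inhibition expressed relative to vehicle.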
# [3] = NCI Yeast Anticancer Drug Screen. Data for the sgs1 mgt1 strain (AID 161);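 further: 0% = growth of cultures given vehicle only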; conditions: S. cerevisiae sgs1 mgt1 strain, stronger effect = higher value
# Procedure, shortened: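 Read-out: growth inhibition vs vehicle controls. Cells: mutant yeast strain deficient in DNA damage repair.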
# [4] = NCI Yeast Anticancer Drug Screen. Data for the cln2 rad14 strain (AID 165);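 further: 0% = growth equal to vehicle treated cultures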; conditions: S. cerevisiae cln2 rad14 strain, stronger effect = higher value
# Procedure, shortened: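 Compounds are applied to the cln2 rad14 yeast strain, and growth is then compared with that of vehicle-treated cultures to give inhibition.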
# [5] = NCI Yeast Anticancer Drug Screen. Data for the bub3 strain (AID 167); conditions: S. cerevisiae bub3 mutant strain, stronger effect = higher value
# Procedure, shortened: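 Mutant yeast screening strain plus compound; vehicle-treated cultures serve as the 0% inhibition reference.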
# [6] = NCI Yeast Anticancer Drug Screen. Data for the mlh1 rad18 strain (AID 175); conditions: S. cerevisiae mlh1 rad18 strain growth inhibition, stronger effect = higher value
# Procedure, shortened: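 Read-out is yeast growth inhibition, calculated against vehicle-only controls. The compound was applied to a strain engineered with DNA damage repair alterations.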
# [7] = at 5.0 µM (retest, dose inferred, filed as 0.5)
# [8] = at 50.0 µM (retest, dose inferred, filed as 5.0)
Structure (SMILES),"growth inhibition [1, 7]","growth inhibition [1, 8]",growth inhibition ([1]; at 50.0 µM),"growth inhibition [2, 7]","growth inhibition [2, 8]",growth inhibition ([2]; at 50.0 µM),"growth inhibition [3, 7]","growth inhibition [3, 8]",growth inhibition ([3]; at 50.0 µM),"growth inhibition [4, 7]","growth inhibition [4, 8]",growth inhibition ([4]; at 50.0 µM),"growth inhibition [5, 7]","growth inhibition [5, 8]",growth inhibition ([5]; at 50.0 µM),"growth inhibition [6, 7]","growth inhibition [6, 8]",growth inhibition ([6]; at 50.0 µM)
COC1OC2COC(c3ccccc3)OC2C(O)C1OS(=O)(=O)c1ccc(C)cc1 (centres undefined),-3% (inactive),1% (inactive),46.5% (inactive) and 3.9% (inactive),0% (inactive),51% (inactive),46.4% (inactive) and 2.7% (inactive),-7% (inactive),46% (inactive),74.6% (active) and 16.9% (inactive),-10% (inactive),-8% (inactive),31.8% (inactive) and -1.35% (inactive),-3% (inactive),2% (inactive),32.3% (inactive) and -1.1% (inactive),-1% (inactive),49% (inactive),63.1% (inactive) and 0.65% (inactive)
CC(C)(C)OC(=O)NOc1ccc([N+](=O)[O-])cc1[N+](=O)[O-],22% (inactive),99% (active),98.7% (active) and 99.5% (active),4% (inactive),100% (active),99.5% (active) and 99.7% (active),,,,8% (inactive),99% (active),97.2% (active) and 99.5% (active),9% (inactive),99% (active),99.2% (active) and 99.5% (active),68% (inactive),97% (active),99.2% (active) and 99.7% (active)
CCOc1ccc(N/N=C(\CCC(=O)O)C(=O)O)cc1,-6% (inactive),92% (active),96% (active),-9% (inactive),77% (active),81% (active),-3% (inactive),84% (active),50.2% (inactive),-64% (inactive),94% (active),94.1% (active),,,,-5% (inactive),96% (active),95.2% (active)
CC12CCCCC1C/C(=N/NC(N)=O)CC2 (centres undefined),-135% (inactive),-78% (inactive),8.9% (inactive) and 3.8% (inactive),-52% (inactive),-45% (inactive),13.1% (inactive) and 1.25% (inactive),-64% (inactive),-54% (inactive),-5.85% (inactive) and -9.35% (inactive),-58% (inactive),-42% (inactive),41.9% (inactive) and -25.8% (inactive),-62% (inactive),-49% (inactive),-4.1% (inactive) and -11.3% (inactive),-123% (inactive),-99% (inactive),14.5% (inactive) and 10.7% (inactive)
C=C1CCC[C@@H]2[C@@](C)(Cc3cc(O)ccc3O)C(C)CC[C@]12C (some centres undefined),16% (inactive),97% (active),97.5% (active),11% (inactive),97% (active),98.2% (active),,,,-4% (inactive),97% (active),97.3% (active),0% (inactive),97% (active),97.8% (active),11% (inactive),96% (active),97.7% (active)
COc1ccc(-c2c(C#N)c(-c3ccc(C)cc3)n(NS(=O)(=O)c3ccccc3)c(=O)c2C#N)cc1,94% (active),97% (active),40.5% (inactive),42% (inactive),94% (active),49.8% (inactive),41% (inactive),75% (active),50.8% (inactive),49% (inactive),58% (inactive),66% (inactive),,,,91% (active),95% (active),43% (inactive)
O=C(O)CCN1c2ccccc2Sc2ccccc21,1% (inactive) and -19% (inactive),31% (inactive) and 27% (inactive),35% (inactive) and 69.4% (inactive),-22% (inactive) and -12% (inactive),40% (inactive) and 48% (inactive),13.3% (inactive) and 52% (inactive),-5% (inactive) and -16% (inactive),46% (inactive) and 41% (inactive),27.9% (inactive) and 69.6% (inactive),-8% (inactive) and 13% (inactive),58% (inactive) and 52% (inactive),84.3% (active) and 54.4% (inactive),-15% (inactive) and -16% (inactive),51% (inactive) and 48% (inactive),64.9% (inactive) and 39.2% (inactive),-7% (inactive) and -39% (inactive),56% (inactive) and 35% (inactive),42.5% (inactive) and 54.9% (inactive)
O=[N+]([O-])c1ccc2ccccc2c1O,2% (inactive),94% (active),96.7% (active),8% (inactive),97% (active),97.7% (active),5% (inactive),97% (active),95.7% (active),3% (inactive),98% (active),97.4% (active),,,,3% (inactive),97% (active),98.5% (active)
CCCCCCCCCCCCCCCCCCOCC(O)CO (centres undefined),0% (inactive),-1% (inactive),45.5% (inactive),-2% (inactive),-1% (inactive),55.6% (inactive),-1% (inactive),-1% (inactive),62.6% (inactive),-1% (inactive),-7% (inactive),34.2% (inactive),2% (inactive),-1% (inactive),64.7% (inactive),-3% (inactive),-13% (inactive),57% (inactive)
CC(=O)/C(=C\c1ccc(Cl)c(Cl)c1)C(=O)CCN(C)C,13% (inactive) and 6% (inactive),42% (inactive) and 30% (inactive),49.2% (inactive) and 56% (inactive),13% (inactive) and -8% (inactive),43% (inactive) and 26% (inactive),78.2% (active) and 42.8% (inactive),22% (inactive) and 9% (inactive),45% (inactive) and 50% (inactive),58.6% (inactive) and 63.7% (inactive),19% (inactive) and 16% (inactive),17% (inactive) and 21% (inactive),18.8% (inactive) and 41.1% (inactive),5% (inactive) and 18% (inactive),41% (inactive) and 42% (inactive),58% (inactive) and 58.1% (inactive),20% (inactive) and 8% (inactive),50% (inactive) and 49% (inactive),74.2% (active) and 72.2% (active)
O=C1C=CC(=O)c2c1ccc1c3ccccc3n(Cc3ccccc3)c21,27% (inactive),84% (active),73% (active),38% (inactive),90% (active),71.2% (active),41% (inactive),90% (active),59% (inactive),19% (inactive),49% (inactive),38% (inactive),52% (inactive),92% (active),76% (active),47% (inactive),90% (active),25.1% (inactive)
Fc1ccc(NC(=S)SCc2ccc3c(c2)OCO3)cc1,3% (inactive),98% (active),99% (active),1% (inactive),99% (active),98.5% (active),3% (inactive),99% (active),99.5% (active),-13% (inactive),95% (active),98.5% (active),,,,-4% (inactive),95% (active),99.3% (active)
c1ccc([P+](CCCCCCCC[P+](c2ccccc2)(c2ccccc2)c2ccccc2)(c2ccccc2)c2ccccc2)cc1,40% (inactive),98% (active),88.5% (active),39% (inactive),99% (active),92% (active),46% (inactive),98% (active),90.9% (active),30% (inactive),95% (active),87.7% (active),46% (inactive),98% (active),91.1% (active),73% (active),97% (active),89.8% (active)
CCOC(=O)C(CN)(c1ccccc1)c1ccccc1,-7% (inactive),1% (inactive),11.8% (inactive),-4% (inactive),8% (inactive),-5.4% (inactive),-4% (inactive),-13% (inactive),5.35% (inactive),2% (inactive),-12% (inactive),43.8% (inactive),-4% (inactive),0% (inactive),-1.15% (inactive),-7% (inactive),-10% (inactive),17.1% (inactive)
O=S(=O)(O)c1ccc(-c2c3nc(c(-c4ccc(S(=O)(=O)O)cc4)c4ccc([nH]4)c(-c4ccc(S(=O)(=O)O)cc4)c4nc(c(-c5ccc(S(=O)(=O)O)cc5)c5ccc2[nH]5)C=C4)C=C3)cc1,61% (inactive) and 82% (active),94% (active) and 91% (active),92.8% (active) and 94.3% (active),72% (active) and 96% (active),97% (active) and 95% (active),96.8% (active) and 87.5% (active),,,,32% (inactive) and 40% (inactive),80% (active) and 67% (inactive),91.8% (active) and 91.4% (active),51% (inactive) and 64% (inactive),92% (active) and 83% (active),93.6% (active) and 92.8% (active),74% (active) and 93% (active),92% (active) and 93% (active),96% (active) and 91.2% (active)

# From PubChem BioAssay (NCI)
